Results from PubChem BioAssay AID1159580 (chemical genetic matrix, 2015).
“And” between values parts separate entries of the source, which are not always exact repeats. Equal entries are not always repeated. Among all 5,500 compounds or so, about 2,000 (36%) were called active. Inconclusive results (about 18%) are left out. No stated cut-off is given here; in the data, active means normalized growth mostly below about 0.91 (no sharp cut-off); inconclusive means no clear call, values can overlap the other calls; inactive means mostly above about 0.92. This is one part of the list.

Assay: chemical genetic growth profiling, strain panel (AID 1159580);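 further: tested at 20 µM; growth read once vehicle control cultures reached saturation at 30 °C; 1 = growth at the plate median or of vehicle wells; lower values mean less growth of the strain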
Conditions: S. cerevisiae deletion strains, growth OD

Measured: normalized growth

Cc1ccc2c(c1)CC[C@H]1CC(=O)CC[C@]21C
inactive: locus YAL013W, strain DEP1, active compounds read low 1.01 | locus YAL021C, strain ccr4, active compounds read low 0.991 | locus YAL026C, strain drs2, active compounds read low 1.01 | locus YAL030W, strain snc1, active compounds read low 1.01 | locus YBL061C, strain skt5, active compounds read low 1 | locus YBR009C, strain hhf1, active compounds read low 1 | locus YBR021W, strain FUR4, active compounds read low 0.971 | locus YBR023C, strain chs3, active compounds read low 0.998 | locus YBR171W, strain sec66, active compounds read low 0.992 | locus YBR229C, strain ROT2, active compounds read low 0.997 | locus YBR231C, strain swc5, active compounds read low 1.01 | locus YBR279W, strain paf1, active compounds read low 1.01 | locus YCL011C, strain gbp2, active compounds read low 0.995 | locus YCL016C, strain dcc1, active compounds read low 1.01 | locus YCL029C, strain bik1, active compounds read low 0.991 | locus YCL069W, strain vba3, active compounds read low 0.995 | locus YCR088W, strain abp1, active compounds read low 0.998 | locus YDL005C, strain med2, active compounds read low 1.01 | locus YDL035C, strain GPR1, active compounds read low 0.973 | locus YDL040C, strain nat1, active compounds read low 1 | locus YDL074C, strain BRE1, active compounds read low 0.971 | locus YDL101C, strain DUN1, active compounds read low 1.01 | locus YDL134C, strain PPH21, active compounds read low 1 | locus YDL185W, strain tfp1, active compounds read low 0.983 | locus YDL192W, strain arf1, active compounds read low 0.974 | locus YDR001C, strain nth1, active compounds read low 0.998 | locus YDR069C, strain doa4, active compounds read low 1.01 | locus YDR101C, strain arx1, active compounds read low 0.97 | locus YDR137W, strain rgp1, active compounds read low 0.956 | locus YDR150W, strain NUM1, active compounds read low 1 | locus YDR159W, strain sac3, active compounds read low 1.01 | locus YDR162C, strain NBP2, active compounds read low 0.974 | locus YDR195W, strain ref2 1.05 | locus YDR297W, strain sur2, active compounds read low 0.991 | locus YDR318W, strain mcm21, active compounds read low 0.972 | locus YDR334W, strain swr1, active compounds read low 1.01 | locus YDR335W, strain msn5, active compounds read low 1 | locus YDR388W, active compounds read low 0.979 | locus YDR392W, strain spt3, active compounds read low 0.983 | locus YDR502C, strain sam2, active compounds read low 0.968 | locus YEL003W, strain gim4, active compounds read low 0.991 | locus YEL037C, strain rad23, active compounds read low 1.01 | locus YEL061C, strain CIN8 (second series), active compounds read low 0.993 | locus YEL061C, strain CIN8, active compounds read low 1 | locus YER015W, strain faa2, active compounds read low 1.01 | locus YER016W, strain bim1, active compounds read low 1 | locus YER110C, active compounds read low 0.966 | locus YER111C, strain swi4, active compounds read low 0.991 | locus YER155C, strain BEM2 (second series), active compounds read low 0.978 | locus YER155C, strain BEM2, active compounds read low 0.997 | locus YER167W, strain BCK2, active compounds read low 0.991 | locus YFR010W, strain ubp6, active compounds read low 1.01 | locus YGL078C, strain dbp3, active compounds read low 0.989 | locus YGL086W, strain mad1, active compounds read low 0.981 | locus YGL167C, strain pmr1, active compounds read low 0.998 | locus YGL173C, strain kem1, active compounds read low 0.982 | locus YGL227W, strain vid30, active compounds read low 1 | locus YGL240W, strain doc1, active compounds read low 0.987 | locus YGL248W, strain PDE1, active compounds read low 0.993 | locus YGL253W, strain hxk2, active compounds read low 1 | locus YGR078C, strain PAC10, active compounds read low 0.982 | locus YGR135W, strain pre9, active compounds read low 0.959 | locus YGR229C, strain SMI1, active compounds read low 1.01 | locus YGR252W, strain gcn5, active compounds read low 0.881 | locus YHR013C, strain ard1, active compounds read low 1.02 | locus YHR027C, strain rpn1, active compounds read low 1.01 | locus YHR030C, strain SLT2, active compounds read low 0.996 and 0.98 | locus YHR079C, strain IRE1 (second series), active compounds read low 0.969 | locus YHR079C, strain IRE1, active compounds read low 0.973 | locus YHR094C, strain hxt1, active compounds read low 0.995 | locus YHR129C, strain ARP1, active compounds read low 0.996 | locus YHR142W, strain chs7, active compounds read low 0.985 | locus YHR200W, strain rpn10, active compounds read low 0.979 | locus YIL066C, strain RNR3, active compounds read low 0.993 | locus YIL073C, strain SPO22, active compounds read low 0.965 | locus YIL125W, strain kgd1, active compounds read low 0.999 | locus YIR030C, strain dcg1, active compounds read low 0.974 | locus YJL092W, strain hpr5, active compounds read low 1 | locus YJL095W, strain BCK1 (second series), active compounds read low 1.01 | locus YJL095W, strain BCK1, active compounds read low 0.967 and 0.983 | locus YJL115W, strain asf1, active compounds read low 1.01 | locus YJL129C, strain trk1, active compounds read low 1 | locus YJL134W, strain LCB3, active compounds read low 0.997 | locus YJL154C, strain vps35, active compounds read low 0.993 | locus YJL164C, strain tpk1, active compounds read low 0.992 | locus YJL166W, strain qcr8, active compounds read low 0.995 | locus YJL168C, strain set2, active compounds read low 0.971 | locus YJL187C, strain SWE1 (second series), active compounds read low 1.01 | locus YJR043C, strain POL32, active compounds read low 0.967 | locus YJR066W, strain TOR1, active compounds read low 0.897 | locus YJR075W, strain HOC1, active compounds read low 1
